The list is not random: actives were taken first. Their share in the collection is about 19%.
TGFb SMAD3 inh = inhibitors of TGF-b signaling. HepG2 CAGA-GFP TGF-b/SMAD3 reporter, GFP fluorescence, 18 h; TGF-beta stimulated, 500 pg/mL final. Potency, µM (series often up to 46.1 µM), actives largely listed as inhibitors. hit rate 1.2% among 410,000. AID 588855; note: nearly all actives have a fitted effect of over 65% in size
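TGF-beta reporter screen: HEPG2 CAGA-GFP, 1% FBS, 500 pg/mL TGF-beta final, 18 h; per-cell GFP summed per well; curves fitted and categorized by class.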
IL-1B inflam inh = blocks inflammasome-driven IL-1 beta release | THP-1 LPS/ATP IL-1B secretion, AlphaLISA, 16 h; active compounds read low | activity change, % at 57.5 µM | hit rate 4.7% among 360,000 | AID 743279; in the data active = activity change below about -50%; inconclusive = mostly about -30% to -49%
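THP-1 cells pretreated 1 hr with compounds (up to 57.5 uM final), then stimulated with LPS (250 ng/mL final) plus ATP (1.25 mM final); secreted IL-1B measured by AlphaLISA after 16 hr, decreased signal indicating inhibition.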
DT40 TDP1 CPT = growth inhibition of DT40 Tdp1-/-;hTDP1 cells with camptothecin (screen for TDP1 inhibitors); chicken DT40 Tdp1-/-;hTDP1 cells + 20 nM CPT, ATP luminescence, 48 h; Potency, µM (titrated, usually from 46.2 µM), hits mostly inhibitors; hit rate 12% among 420,000; note: nearly all actives have a fitted effect of over 55% in size
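Chicken DT40 Tdp1-/- cells complemented with human TDP1, 400 cells/well, exposed to compounds plus 20 nM camptothecin for at least 48 h at 37 C; viability read as ATP content by CellTiter-Glo luminescence.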
DT40 TDP1 no CPT = qHTS for Inhibitors of human tyrosyl-DNA phosphodiesterase 1 (TDP1): qHTS in cells in absence of CPT | DT40 Tdp1-/- hTDP1 cells, no CPT, ATP luminescence, 48 h | Potency, µM (highest dose often 46.2 µM), most hits filed as inhibitors | hit rate 15% among 420,000 | AID 686978, 2013; note: nearly all actives have a fitted effect of over 55% in size
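Stably hTDP1-transfected Tdp1-null chicken DT40 cells were treated with library compounds minus camptothecin and grown for at least 48 hr at 37 °C, after which cellular ATP was quantified by luminescence.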
HepG2 tox = HepG2 cytotoxicity, counter-screen for TGF-b inhibitors; HepG2 CAGA-GFP viability, ATP luminescence, 18 h; Potency, µM (doses to about 46.1 µM), hits mostly cytotoxic; hit rate 0.76% among 410,000; AID 588856
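CellTiter-Glo luminescence gave cytotoxicity after 18 hours at 37 degrees C. The cells were HepG2 CAGA-GFP in 1% FBS DMEM, stimulated with 500 pg/mL TGF-beta after compound addition. %Activity was normalised to no-cell wells (complete cell-killing) and DMSO (no toxicity), and curves were fitted and classified.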
S-ASM inh = inhibitors of human secretory acid sphingomyelinase; P17405; placental ASM, HMU-PC fluorogenic substrate, 60 min; Potency, µM (titrated, usually from 57.5 µM), most hits filed as inhibitors; hit rate 0.006% among 340,000; AID 504937
Target sequence (P17405 47-631 limits assumed): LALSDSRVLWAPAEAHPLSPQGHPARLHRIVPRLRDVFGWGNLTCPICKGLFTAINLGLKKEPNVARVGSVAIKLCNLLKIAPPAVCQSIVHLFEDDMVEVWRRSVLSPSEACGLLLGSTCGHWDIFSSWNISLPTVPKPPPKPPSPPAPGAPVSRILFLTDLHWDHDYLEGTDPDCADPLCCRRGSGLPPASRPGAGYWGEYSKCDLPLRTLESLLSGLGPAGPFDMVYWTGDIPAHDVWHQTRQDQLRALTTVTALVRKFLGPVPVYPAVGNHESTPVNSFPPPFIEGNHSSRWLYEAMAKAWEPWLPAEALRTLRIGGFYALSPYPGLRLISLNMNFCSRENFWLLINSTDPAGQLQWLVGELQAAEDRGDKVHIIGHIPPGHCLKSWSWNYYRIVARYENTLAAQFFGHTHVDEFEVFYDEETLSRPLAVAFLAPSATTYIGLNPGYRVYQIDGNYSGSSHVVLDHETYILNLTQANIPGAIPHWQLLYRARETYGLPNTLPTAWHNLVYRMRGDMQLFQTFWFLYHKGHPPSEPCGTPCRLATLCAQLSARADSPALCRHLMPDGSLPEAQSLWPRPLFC
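Fluorescence read-out (Ex 386 nm, Em 447 nm) after stopping the reaction at pH 10. Enzyme: ASM from human placenta; substrate HMU-PC0, 9 uM final; 60 min, 37 °C. Compound preincubation 10 min, ambient temperature.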
Numbers stand for hits; 0 = inactive; ? = inconclusive; - = no result given; ! = not active in a repeat; [ ] = another dose, or the depositor's remark. Unless noted, calls come from the whole dose curve; as a rule, active = well fitted curve in the direction sought with a large enough effect; inconclusive = small, poorly fitted or top-dose-only effect, or another doubt; inactive = no such curve, though single readings can be large; an effect the other way counts as inactive or inconclusive.

SMILES | TGFb SMAD3 inh | IL-1B inflam inh | DT40 TDP1 CPT | DT40 TDP1 no CPT | HepG2 tox | S-ASM inh
O=C(CCc1ccco1)CCc1ccco1 | 0 | 0 | 0 | 0 | 0 | 0
Cc1ccn2c(NC3CCCCC3)c(-c3cccc(SC4CCCCC4)c3)nc2c1 | ? | -75.0! | 16.4µM | 8.2µM | 0 | 0
Cc1cccc(N2CCN(C(=O)C3CCCN(S(=O)(=O)c4cccc5nsnc45)C3)CC2)c1C (stereo not given) | 0 | - | 0 | 18µM | 0 | -
CN1CCN(c2ccc(-c3cc(NC=O)c4ncc(-c5ccccc5)n4c3)cc2)CC1 | ? | 0 | 21µM | 16µM | 0 | -
COc1cccc(NC(=O)CCc2c(C)nc3c4cccnc4nn3c2C)c1 | 0 | - | ? | 18µM | 0 | -
COC(=O)c1cc2sc(C)cc2n1CC(=O)Nc1ccc(C)cc1Cl | 0 | - | ? | ? | 0 | -
Cc1cccc(C)c1NC(=O)C(C1CC1)n1c(=O)c(-c2ccccc2)nc2ccccc21 (stereo not given) | - | 0 | ? | ? | - | -
O=C(NC1CCS(=O)(=O)C1)/C(=C\c1ccc(F)cc1)NC(=O)c1ccccc1 (stereo not given) | 0 | 0 | 0 | 0 | 0 | 0
COc1cc(C(=O)N(C)CC2CCN(CCc3cccc(C(F)(F)F)c3)CC2)ccc1C | ? | -86 | ? | ? | 0 | 0
Cc1ccc(S(=O)(=O)c2nc(S(=O)(=O)c3ccc(C)cc3)c(NC(C)C)s2)cc1 | 0 | - | 16µM | ? | 0 | -
CCCCSCCCNC(=O)c1ccc(CS(=O)(=O)c2ccc(OC)cc2)o1 | 0 | 0 | 18µM | ? | 0 | 0
CCc1ccc(NC(=O)C(NS(=O)(=O)c2cccc3nsnc23)c2ccccc2)cc1 (stereo not given) | ? | 0 | ? | 25.9µM | 0 | 0
COc1ccc(OCC(=O)Nc2c(C(=O)N3CCC(N4CCCCC4)CC3)oc3ccccc23)cc1 | 0 | ? | ? | ? | 0 | 0
CCc1nc(SCC(=O)N2CCN(c3ccccc3)CC2)c2oc3ccccc3c2n1 | 0 | -67 | 26µM | 21µM | 0 | 0
CC(=O)C1=C(O)C(=O)N(c2cc(C(C)(C)C)on2)C1c1ccc(C(C)C)cc1 (stereo not given) | ? | 0 | ? | 26µM | 0 | 0
COc1ccc(OC)c(NC(=O)CN(c2ccccc2OC)S(=O)(=O)c2ccc(C)cc2)c1 | 0 | - | 16µM | 26µM | 0 | -
COc1ccc(OC)c(-c2cc(C(=O)N/N=C/c3cc(OC)c(OC)cc3OC)c3ccccc3n2)c1 | 0 | ? | 16µM | 9.2µM | 0 | 0
O=C(c1noc2c1CSc1ccccc1-2)N1CCN(c2ccc(Cl)cc2)CC1 | 0 | 0 | 0 | 0 | 0 | 0
CCOC(=O)C1CCCN(C(=O)C2CCCN(S(=O)(=O)c3ccc4c(c3)oc(=O)n4C)C2)C1 (stereo not given) | 0 | 0 | 0 | ? | 0 | 0
c1ccc2[nH]c3cc4ncnc4cc3nc2c1 | ? | -57 | ? | 18µM | 0 | 0
CC1CC(Nc2ccccc2)c2ccccc2N1C(=O)c1ccco1 (stereo not given) | ? | 0 | 23.1µM | 14.6µM | 0 | 0
CCC1CCCCN1S(=O)(=O)c1ccc(NC(=O)c2cccnc2)cc1 (stereo not given) | 0 | 0 | 0 | ? | 0 | 0
C/C(=N/NC(=O)CNS(=O)(=O)c1ccccc1)c1ccc(Br)cc1 | 0 | 0 | 0 | 0 | 0 | 0
COCCn1c(=NC(=O)c2sc3ccccc3c2Cl)sc2cc(S(N)(=O)=O)ccc21 | 0 | 0 | ? | 13µM | 0 | -
CCN(CC)S(=O)(=O)c1ccc(N/N=C/c2ccc(O)cc2)nc1 | 0 | 0 | ? | 0 | 0 | 0
SMILES | TGFb SMAD3 inh | IL-1B inflam inh | DT40 TDP1 CPT | DT40 TDP1 no CPT | HepG2 tox | S-ASM inh
COCCN(C(=O)CSc1nc(N)cc(=O)[nH]1)c1c(N)n(Cc2ccccc2)c(=O)[nH]c1=O | 0 | 0 | 0 | 0 | 0 | 0
COc1ccc(/C=C(\C#N)C(=O)N2COCC2(C)C)cc1 | 0 | 0 | 0 | 0 | 0 | 0
O=C(CCCCCn1c(=O)[nH]c2ccccc2c1=O)NCc1ccccc1 | 0 | - | 0 | 0 | 0 | -
COc1ccc(-n2ncc3c(N4CCN(c5cc(C)ccc5C)CC4)ncnc32)cc1 | 0 | 0 | 0 | ? | 0 | 0
Cc1ccc(NC(C)c2cc(Cl)ccc2O)cc1 (stereo not given) | 0 | 0 | 0 | 0 | 11µM | 0
CCC(C)NC(=O)c1c(C)oc2ncn(CC(C)C)c(=O)c12 (stereo not given) | 0 | - | 0 | ? | 0 | -
CC(C)(C)C(=O)COC(=O)c1cc(-c2ccncc2)nc2ccccc12 | 0 | 0 | 0 | 0 | 0 | 0
CCC1CCCCN1C(=O)c1ccc2c(c1)N(Cc1cccc(Cl)c1)C(=O)c1ccccc1S2(=O)=O (stereo not given) | 0 | - | 18.4µM | 16.4µM | 0 | -
Cc1ccc(S(=O)(=O)N(C)c2ccc(OCc3cccc(C)c3)cc2)cc1 | 0 | 0 | ? | 18µM | 0 | 0
O=C(c1ccc2c(=O)n3c(nc2c1)CCCCC3)N1CCCCC1 | 0 | 0 | 0 | 0 | 0 | 0
O=c1[nH]c(CN2CCN(c3ccccc3)CC2)nc2scc(-c3ccccc3)c12 | 0 | 0 | 13µM | 5.2µM | 0 | 0
Cc1cccc(CN2CCN(Cc3ccc4nonc4c3)CC2CCO)n1 (stereo not given) | 0 | 0 | 0 | 0 | 0 | 0
O=C(Nc1ccc2oc(=O)ccc2c1)c1ccc(-c2cccc([N+](=O)[O-])c2)o1 | 0 | 0 | 8.2µM | 7.3µM | 0 | 0
Cc1nc(N)nc(COc2ccccc2)n1 | 0 | 0 | 0 | 0 | 0 | 0
OC(COc1ccc2cc(Br)ccc2c1)CN1CCN(c2ccccn2)CC1 (stereo not given) | 0 | 0 | ? | ? | 0 | 0
C=CCN(C(=O)c1csnn1)C(C(=O)NCc1ccccc1)c1c(F)cccc1Cl (stereo not given) | 0 | 0 | 0 | 0 | 0 | 0
O=C(CCC1CCCCC1)Nc1nnc(C(F)(F)F)s1 | 0 | 0 | 0 | ? | 0 | 0
O=C(Nc1cc(-c2nc3ccccc3o2)ccc1Cl)c1ccc(N2CCCCC2)c([N+](=O)[O-])c1 | 0 | - | ? | 18µM | 0 | -
CC(C)C[C@@H](CNCC(=O)[C@H](CC(C)C)NC(=O)c1[nH]cnc1C(=O)N[C@@H](C)CN)NC(=O)c1nc[nH]c1C(=O)N[C@@H](CC(=O)O)C(=O)O | 0 | -55 | 0 | 0 | 0 | 0
CCOC(=O)[C@]12CCCC=C1N(Cc1ccc(Cl)cc1Cl)C(=O)[C@H](CC(=O)NCCc1ccccc1OC)C2 | - | 0 | ? | 23µM | - | -
COc1ccc(NC(=O)c2cc3c(C)nn(-c4ccccc4)c3s2)c(OC)c1 | 0 | - | ? | ? | 0 | -
